Source: PubChem (several laboratories)
Most compounds without a hit are left out; they make up all but 1.5% or so of the library.
HIF activator: HIF pathway transcriptional activators, primary screen, cell-based, U2OS HRE-luciferase, luminescence; 300,000 compounds, 0.32% hits; AID 1910, 2009; U2OS HRE-luciferase reporter; normalized: DMSO 0%, desferrioxamine 100%; activation, % at 7.5 µM (by protocol);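 active = mean activation of at least 10% of the iron chelator positive control signal, with at least half of replicates also reaching 10%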
PP5 primary: PP5 phosphatase inhibitors, primary screen, biochemical, fluorescence; purified PP5c, OMFP substrate fluorescence; inhibition, % at 6.7 µM; 320,000 compounds, 0.18% hits; AID 1987, 2009;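 active = inhibition above the campaign's mean inhibition across all tested compounds plus 3 SD, cut at about 9.5% in these data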
STK33 inh: inhibitors of purified STK33 kinase, primary screen, biochemical, ADP-Glo luminescence, homogeneous, cell-free; MBP phosphorylation; inhibition, % at 10 µM; AID 2661, 2010; 320,000 compounds, 0.073% hits;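 active = inhibition at or above 25%, using the most active replicate where run in duplicate; inactive = inhibition below 25%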
PP1 counter: PP1-alpha phosphatase inhibitors, primary screen, counter-screen for PP5 inhibitor project, biochemical, fluorescence, OMFP substrate, single point | Serine/threonine-protein phosphatase PP1-alpha catalytic subunit (Homo sapiens), P62136 | purified PP1alpha | inhibition, % at 6.7 µM | 320,000 compounds, 0.9% hits | AID 2235, 2010;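 active = inhibition above the mean inhibition of all tested compounds plus 3 SD, computed separately for each screening campaign, cut at about 15% in these data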
Target sequence (P62136 whole entry, looked up): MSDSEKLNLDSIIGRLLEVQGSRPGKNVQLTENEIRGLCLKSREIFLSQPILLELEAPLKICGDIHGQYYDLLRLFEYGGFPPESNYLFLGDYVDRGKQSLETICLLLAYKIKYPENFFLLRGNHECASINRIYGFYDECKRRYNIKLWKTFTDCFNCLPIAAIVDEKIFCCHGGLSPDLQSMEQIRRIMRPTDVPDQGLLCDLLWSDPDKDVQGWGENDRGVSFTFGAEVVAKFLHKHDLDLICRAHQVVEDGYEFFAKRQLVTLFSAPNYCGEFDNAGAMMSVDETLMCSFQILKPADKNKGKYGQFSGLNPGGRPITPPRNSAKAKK
DYRK1A inh: rat Dyrk1A kinase inhibitors, primary screen, biochemical, single point, plate reader. AID 504441, 2011. 310,000 compounds, 0.43% hits. ADP-Glo luminescence, NFATc1 peptide. Dual specificity tyrosine-phosphorylation-regulated kinase 1A (Rattus norvegicus), Q63470. inhibition, % at 12.5 µM; in the data active = inhibition above about 50%
PP1 confirm: PP1 phosphatase inhibitors, confirmation, biochemical, fluorescence, OMFP substrate, triplicate; purified PP1alpha; shares compounds with PP1 counter; 1,900 compounds, 52% hits; inhibition, % at 6.7 µM;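 active = mean PP1 inhibition above a set limit taken from the earlier primary screen, cut at about 15% in these data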
PP5 counter: PP5 phosphatase inhibition by PP1 hits, confirmation, counter-screen for PP1 inhibitor project, biochemical, fluorescence, triplicate; shares compounds with PP1 counter; purified PP5c, OMFP fluorescence; inhibition, % at 6.7 µM; 1,900 compounds, 4% hits;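 active = mean PP5 inhibition over triplicate wells above about 9.5% taken from the earlier PP1 screen, limit read from the data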
Of the large screens only hits and unclear results are named; the others gave an inactive call (follow-up assays come after a bar, where shown).

Cc1cc(C(=O)N2CCN(c3ccccc3)CC2)no1	PP1 counter 27 | PP1 confirm inactive | PP5 counter inactive
O=C(Cc1ccc(Br)cc1)N/N=C/c1cccnc1	none
O=C(/C=C/c1ccccc1)NC(=S)NNC(=O)c1cnccn1	PP1 counter 22 | PP1 confirm 24 | PP5 counter inactive
N=c1c(C(=O)NCc2ccco2)cc2c(=O)n3ccccc3nc2n1Cc1ccc(Cl)cc1	PP1 counter 18 | PP1 confirm inactive | PP5 counter inactive
Cn1c(=NC(=O)c2ccc(S(=O)(=O)N3CCCc4ccccc43)cc2)sc2cc(S(C)(=O)=O)ccc21	none
COc1ccc2[nH]c3c(c2c1)CCN1C(=O)C(CC(=O)NCC24CC5CC(CC(C5)C2)C4)C[C@H](C(=O)N(C(C)C)C(C)C)[C@@]31C (stereo partly drawn)	none (no result: HIF activator, PP5 primary, STK33 inh, PP1 counter)
CCCSc1nnc(N2C(=O)C(O)=C(C(=O)c3ccco3)C2c2ccccc2F)s1 (stereo not drawn)	PP1 counter 22 | PP1 confirm inactive | PP5 counter inactive
COCCn1c(=O)[nH]c(=O)c2c1nc(-c1ccc(-c3ccc(Cl)cc3[N+](=O)[O-])o1)n2Cc1ccccc1	PP1 counter 18 | PP1 confirm 38 | PP5 counter inactive
COCCNC(=O)C(c1cccnc1)N(Cc1ccc(C)cc1)C(=O)Cn1nnc2ccccc21 (stereo not drawn)	none
C#CCOCCOCCOCCNc1nc(N2CCOCC2)nc(N2CCN(C(=O)[C@H]([C@@H](C)CC)n3cc(CCCN=C(N)N)nn3)CC2)n1	none
O=C(NNc1nc2ccc(Cl)cc2s1)c1cc(-c2cccs2)nc2ccccc12	PP1 counter 25 | PP1 confirm 30 | PP5 counter inactive
COc1ccc(-c2nnc(NC(=O)c3ccc(F)cc3)o2)cc1	PP1 counter 24 | PP1 confirm 25 | PP5 counter inactive
CCC(C)(C)NC(=O)C(c1cccn1C)N(Cc1ccc(OC)cc1)C(=O)Cn1nnc2ccccc21 (stereo not drawn)	PP1 counter 30 | PP1 confirm 25 | PP5 counter inactive
N/C(CN1CCCCC1)=N\S(=O)(=O)c1cc(Cl)cc(Cl)c1	none
O=C(O)CN1C(=O)/C(=C\c2ccccc2OCc2ccc(Cl)cc2Cl)SC1=S	PP1 counter 24 (no result: DYRK1A inh) | PP1 confirm 21 | PP5 counter inactive
CCc1nnc(NC(=O)c2ccc(S(=O)(=O)N3CCCc4ccccc43)cc2)o1	PP1 counter 35 | PP1 confirm 28 | PP5 counter inactive
Cc1cc(NC(=O)CSc2ccc(-c3ccc(Br)cc3)nn2)no1	PP1 counter 18 | PP1 confirm inactive | PP5 counter inactive
Nc1c(C(=O)O)sc2nc3c(cc12)CCCC3	none (no result: DYRK1A inh)
COCCNC(=O)CN(CCc1ccccc1)S(=O)(=O)c1ccc(Br)cc1	PP1 counter 33 | PP1 confirm inactive | PP5 counter inactive
Cc1ccc(C)c(S(=O)(=O)N2CCN(c3nc(-c4cccnc4)nc4ccccc34)CC2)c1	PP1 counter 19 (no result: HIF activator) | PP1 confirm 18 | PP5 counter inactive
COc1ccc(C2CC(c3ccc(F)cc3)n3nc(NC(=O)c4ccco4)nc3N2)cc1 (stereo not drawn)	none
Cc1ccc(S(=O)(=O)c2cc3c(=O)n4ccccc4nc3n(Cc3ccco3)c2=N)cc1	PP1 counter 21 | PP1 confirm inactive | PP5 counter inactive
Cc1cc(OCC(=O)OCC(=O)N(C)c2c(N)n(Cc3ccccc3)c(=O)[nH]c2=O)ccc1Cl	none
Cc1ccc(NC(=O)Nc2nnc(-c3ccncc3)s2)cc1C	PP1 counter 25 | PP1 confirm 29 | PP5 counter inactive
O=C(O)C1Nc2c(Cl)cc(Cl)c(Cl)c2C2C=CCC12 (stereo not drawn)	none
COc1ccc(C2CC(c3ccc(OC)cc3)n3nc(NC(=O)c4cccs4)nc3N2)cc1 (stereo not drawn)	PP1 counter 18 | PP1 confirm inactive | PP5 counter inactive
COc1cc(NC(=O)CSc2nc(C3CC3)nc3ccccc23)cc(OC)c1	PP1 counter 19 | PP1 confirm 18 | PP5 counter inactive
Nc1oc2ccccc2c1C(=O)Cc1ccccc1O[C@@H]1O[C@H](CO)[C@@H](O)[C@H](O)[C@H]1O	none
O=C(/C=C/c1ccc(F)cc1)c1cc(Br)ccc1O	none
Cc1ccccc1Oc1nc(-c2ccccn2)nc2ccccc12	PP1 counter 20 | PP1 confirm 16 | PP5 counter inactive
Cc1cc(Cl)ccc1OCC(=O)OCC(=O)NC1CCS(=O)(=O)C1 (stereo not drawn)	none (no result: HIF activator, STK33 inh, DYRK1A inh)
CC1CCN(S(=O)(=O)c2ccc(NC(=O)C3CCN(C(=O)c4ccco4)CC3)cc2)CC1	none
COc1cccc(NC(=O)C(Cc2ccccc2)n2cccc2)c1 (stereo not drawn)	none
C#CCOCCOCCOCCNc1nc(N2CCN(C(=O)[C@H]([C@@H](C)CC)n3cc(CCCN=C(N)N)nn3)CC2)nc(N2CCN(C(=O)[C@H](CCCCN)n3cc(CCCC)nn3)CC2)n1	none
CCC(C(=O)NCCc1c[nH]c2ccc(C)cc12)c1ccccc1 (stereo not drawn)	none
CS(=O)(=O)c1ccc(Cl)c(C(=O)OCC(=O)NC2CCCCCCC2)c1	none (no result: HIF activator)
CCOc1ccccc1NC(=O)C(=O)N/N=C/c1cc(Br)ccc1O	none
CCc1ccc(Nc2n[n+](-c3ccccc3)c(-c3ccc(OC)c(Br)c3)s2)cc1	PP1 counter 20 | PP1 confirm inactive | PP5 counter inactive
CCCOc1ccc(-c2c(C(=O)N/N=C/c3cccnc3)nnn2-c2nonc2N)cc1	PP1 counter 27 | PP1 confirm 21 | PP5 counter inactive
CC(=O)N1c2ccc(S(=O)(=O)N(C)CC(=O)NC3CCCC3)cc2CC1C (stereo not drawn)	none
Cc1ccc(S(=O)(=O)N2[C@@H](c3cccc(Cl)c3)C(C(=O)O)=CC[C@H]2c2ccc(C(C)C)cc2)cc1	PP1 counter 29 (no result: HIF activator) | PP1 confirm 21 | PP5 counter inactive
COc1cccc(CN(C)CC(=O)Nc2sc3c(c2C#N)CCC3)c1OC	none
Cn1cnnc1SCC(=O)Nc1ccc(OCc2ccccc2)cc1	PP1 counter 24 (no result: DYRK1A inh) | PP1 confirm inactive | PP5 counter inactive
Cc1ccc([N+](=O)[O-])c(C(=O)N/N=C/c2cccnc2)c1	none
COc1cnc(-c2ccccn2)nc1Oc1cccc(C(F)(F)F)c1	PP1 counter 46 | PP1 confirm 46 | PP5 counter inactive
O=C(O)C1=CC[C@@H](c2ccc(Cl)cc2)N(S(=O)(=O)c2ccc(Cl)cc2)[C@H]1c1cccc(Cl)c1	PP1 counter 23 (no result: HIF activator) | PP1 confirm inactive | PP5 counter inactive
